Measurements published in PubChem BioAssay (NCATS).
Records with an inconclusive call do not appear. Where a call stands in place of a potency, no number is given. Active and inactive are the calls of the source. The call rests on the fitted dose curve; in most records, active means well fitted cell-killing curve with a large enough effect; inconclusive means small, poorly fitted or top-dose-only effect; inactive means flat fitted curve, though single readings scatter. Square brackets hold non-standard residues; d marks the D form. Peptide text beside a SMILES is read from it. * marks the point of attachment. ξ: configuration not given here. Hexanoyl = CCCCCC(=O)*; ξL = CC(C)CC(N)C(=O)O

Experiment: OV-SAHO Cancer Cell Toxicity qHTS against the NCATS CANVASS Library (AID 1347348); further: nearly all actives have a fitted effect of over 55% in size
Settings: OV-SAHO viability, CellTiter-Glo luminescence, 72 h; series mostly up to 38.3 µM
Method in brief: (§1)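 1000 cells/well; 4 h settle; 11-pnt titration; 72 h, 37 degrees C, 5% CO2; CellTiter-Glo, 15min RT; luminescence read.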
Potency means the concentration at half of the fitted maximal effect.

SMILES	Potency
CC(=O)N[C@H](C)c1nc(/C=C/C=C/C(=O)CC2CC(=O)CC[C@]2(C)O)cs1 (stereo not given in full)	inactive
CN1C(=O)C(=O)N2C(=C[C@]3(c4c[nH]c5ccccc45)c4ccccc4N[C@H]23)C1=O	inactive
CN1CC[C@]23c4ccccc4N[C@H]1[C@]21CCN(C)[C@H]3Nc2ccccc21	inactive
C/C=C1/C2=CCCN3C(=O)O[C@H]([C@H]1O)[C@H]23	inactive
O=C1CC(c2ccc(O)cc2)Oc2ccccc21 (stereo not given)	13.3 µM (active)
COc1c(O)cc(O)c2c(=O)cc(-c3ccccc3)oc12	inactive
COC1C(C)OC(OCC23C[C@@H]4[C@H](C)CC[C@H]4C4(C=O)CC2C=C(C(C)C)C34C(=O)O)[C@@H](O)[C@H]1O (stereo not given in full)	inactive
CN1CC[C@@]2([C@@]34CCN(C)[C@@H]3Nc3ccccc34)c3ccccc3N[C@@H]12	inactive
COc1ccc(-c2oc3cc(OC)cc(OC)c3c(=O)c2O)cc1	inactive
Cc1cc(O)cc2c1C(=O)c1c(O)cc(O)cc1C2=O	inactive
C=C(Cl)[C@](Cl)(CBr)CC[C@@H](Br)C(C)(C)Cl	inactive
C=C(C)C(=O)O[C@H]1C[C@@]2(C)OC(=CC2=O)/C(C)=C\[C@H]2OC(=O)C(=C)[C@H]12	5.29 µM (active)
C=C[C@]1(C)CC[C@@H]([C@H](C)C(=O)CC=C(C)C)O1	inactive
CC[C@@H]1C[C@@]2(CC)OC(=O)[C@@]3(CC)[C@H](CC)[C@@H]1[C@@H]23	inactive
[C-]#[N+][C@@]12C(=O)[C@@H]3[C@@H](O[C@@]4(C(=O)N(C)c5cccc1c54)C3(C)C)C(=O)[C@@]2(C)C=C	inactive
C[C@@]12CCC[C@@](C)(C(=O)OP(=O)(O)OC[C@H]3O[C@@H](n4cnc5c(N)ncnc54)[C@H](O)[C@@H]3O)[C@H]1C[C@@H](O)[C@@]13C[C@@H](CC[C@@H]21)[C@](C)(O)C3	inactive
CCC(C)=C1OC(=O)[C@H](C)[C@H](O)[C@H](Cc2cccnc2)NC(=O)C(NC(=O)c2ncccc2O)C(C)OC1=O (stereo not given in full)	inactive
C[C@@]12CCC[C@@](C)(C(=O)O)[C@H]1CC[C@@]13C[C@@H](CC[C@H]12)[C@](C)(O)C3	inactive
O=C1OC(CCO)c2cccc(O)c21 (stereo not given)	inactive

SMILES	Potency
C=C1C[C@]23C=CC(=O)[C@@](C)(CCCC(C)C(=O)N[C@@H](CO)C(=O)O)[C@@H]2C[C@@H]1CC3 (stereo not given in full)	inactive
C/C(=C\[C@@H](C)CC/C=C/CC/C=C/C(=O)O)[C@@H](O)[C@H](C)C(=O)CCCC1CC(=O)NC(=O)C1	inactive
CO[C@@H](C[C@@H](C)[C@@H](O)/C=C/C=C/CNC(=O)C(C)(C)[C@H](O)\C(C)=C/C=C\C=C\Cc1cnco1)[C@]1(O)[C@@H](C)C(=O)N(C)[C@@]12COC2=O	inactive
O=C1CC(c2ccc(O)cc2)Oc2cc(O)cc(O)c21 (stereo not given)	inactive
O=C1CC(c2ccc(O)cc2)Oc2cc(O)ccc21 (stereo not given)	inactive
CN1CC[C@@]23c4ccccc4N[C@@H]1[C@@]21CCN(C)[C@@H]3Nc2ccccc21	inactive
C[C@@]12CCC[C@@](C)(C(=O)O)[C@H]1C[C@@H](O)[C@@]13C[C@@H](CC[C@@H]21)[C@](C)(O)C3	inactive
O=Cc1ccc2n1C[C@]1(OC2)O[C@H](CO)[C@@H](O)[C@@H]1O	inactive
C=C[C@@]1(C)CC[C@@H]([C@H](C)C(C)=O)O1	inactive
C/C=C(/CO)C(=O)O[C@@H]1[C@H](O)[C@@H](C(=O)OC)O[C@@H]2C[C@H]3OC(n4cnc5c(N)ncnc54)[C@H](OC)[C@H]3O[C@@]12O (stereo not given in full)	inactive
C/C=C/[C@H]1[C@H]2C(=O)c3c(O)c(C)c(O)c(C)c3[C@]1(C(=O)O)C(=O)C=C2C	inactive
C[C@@]12C[C@@H](C[C@@H]3C(=O)O[C@@H](c4ccoc4)[C@H](OC(=O)c4ccccc4)[C@@H]31)OC2=O	inactive
C=C1CCC2C(C)(C(=O)O)CCC(CC/C(C)=C/C(=O)NC(CCC(N)=O)C(=O)O)[C@@]2(C)C1 (stereo not given in full)	inactive
C=C1[C@@]2(C)CC3C4(C)CCC(O)C(C)(C)C4CCC3(C)[C@]1(C(=O)OC)C(=O)C(C)(O)C2=O (stereo not given in full)	inactive
CC(C)=CCC[C@]1(C)[C@H]2CC(=O)[C@@]3(CO3)[C@@H]1C2	inactive
CCCCCC(=O)N[C@@H](CC(C)C)C(=O)N[C@H](C=O)CCC(=O)O (Hexanoyl-Leu-Glu-aldehyde)	inactive
COc1ccc([C@@H]2c3cc4c(cc3C(=O)C(C)C2C)OCO4)cc1OC (stereo not given in full)	inactive
CC1(C)CC[C@]2(CO)CC[C@]3(C)C(=CCC4[C@@]5(C)CC[C@H](O)C(C)(C)C5CC[C@]43C)C2C1 (stereo not given in full)	inactive

Experiment: Panc-1005 Cancer Cell Toxicity qHTS against the NCATS CANVASS Library (AID 1347349); further: nearly all actives have a fitted effect of over 60% in size
Settings: Panc-1005 viability, CellTiter-Glo luminescence, 72 h; series mostly up to 38.3 µM
Method in brief: as §1

SMILES	Potency
CC(=O)N[C@H](C)c1nc(/C=C/C=C/C(=O)CC2CC(=O)CC[C@]2(C)O)cs1 (stereo not given in full)	inactive
CN1C(=O)C(=O)N2C(=C[C@]3(c4c[nH]c5ccccc45)c4ccccc4N[C@H]23)C1=O	inactive
CN1CC[C@]23c4ccccc4N[C@H]1[C@]21CCN(C)[C@H]3Nc2ccccc21	inactive
C/C=C1/C2=CCCN3C(=O)O[C@H]([C@H]1O)[C@H]23	inactive
O=C1CC(c2ccc(O)cc2)Oc2ccccc21 (stereo not given)	inactive
COc1c(O)cc(O)c2c(=O)cc(-c3ccccc3)oc12	inactive
COC1C(C)OC(OCC23C[C@@H]4[C@H](C)CC[C@H]4C4(C=O)CC2C=C(C(C)C)C34C(=O)O)[C@@H](O)[C@H]1O (stereo not given in full)	inactive
CN1CC[C@@]2([C@@]34CCN(C)[C@@H]3Nc3ccccc34)c3ccccc3N[C@@H]12	inactive
COc1ccc(-c2oc3cc(OC)cc(OC)c3c(=O)c2O)cc1	inactive
CC[C@@H](C)[C@H]1NC(=O)C(CC(C)C)NC(=O)[C@@H](CC(C)C)NC(=O)[C@H](Cc2c[nH]c3ccccc23)NC(=O)CNC(=O)[C@@H](CC(N)=O)NC1=O (stereo partly drawn) (cyclo(GW[dL][ξL][dI][dN]))	inactive
Cc1cc(O)cc2c1C(=O)c1c(O)cc(O)cc1C2=O	inactive
C=C(Cl)[C@](Cl)(CBr)CC[C@@H](Br)C(C)(C)Cl	3.75 µM (active)
C=C(C)C(=O)O[C@H]1C[C@@]2(C)OC(=CC2=O)/C(C)=C\[C@H]2OC(=O)C(=C)[C@H]12	1.88 µM (active)
C=C[C@]1(C)CC[C@@H]([C@H](C)C(=O)CC=C(C)C)O1	inactive
CC[C@@H]1C[C@@]2(CC)OC(=O)[C@@]3(CC)[C@H](CC)[C@@H]1[C@@H]23	inactive
[C-]#[N+][C@@]12C(=O)[C@@H]3[C@@H](O[C@@]4(C(=O)N(C)c5cccc1c54)C3(C)C)C(=O)[C@@]2(C)C=C	inactive
C[C@@]12CCC[C@@](C)(C(=O)OP(=O)(O)OC[C@H]3O[C@@H](n4cnc5c(N)ncnc54)[C@H](O)[C@@H]3O)[C@H]1C[C@@H](O)[C@@]13C[C@@H](CC[C@@H]21)[C@](C)(O)C3	inactive
CCC(C)=C1OC(=O)[C@H](C)[C@H](O)[C@H](Cc2cccnc2)NC(=O)C(NC(=O)c2ncccc2O)C(C)OC1=O (stereo not given in full)	inactive
C[C@@]12CCC[C@@](C)(C(=O)O)[C@H]1CC[C@@]13C[C@@H](CC[C@H]12)[C@](C)(O)C3	inactive

SMILES	Potency
O=C1OC(CCO)c2cccc(O)c21 (stereo not given)	inactive
C=C1C[C@]23C=CC(=O)[C@@](C)(CCCC(C)C(=O)N[C@@H](CO)C(=O)O)[C@@H]2C[C@@H]1CC3 (stereo not given in full)	inactive
C/C(=C\[C@@H](C)CC/C=C/CC/C=C/C(=O)O)[C@@H](O)[C@H](C)C(=O)CCCC1CC(=O)NC(=O)C1	inactive
CO[C@@H](C[C@@H](C)[C@@H](O)/C=C/C=C/CNC(=O)C(C)(C)[C@H](O)\C(C)=C/C=C\C=C\Cc1cnco1)[C@]1(O)[C@@H](C)C(=O)N(C)[C@@]12COC2=O	inactive
O=C1CC(c2ccc(O)cc2)Oc2cc(O)cc(O)c21 (stereo not given)	inactive
O=C1CC(c2ccc(O)cc2)Oc2cc(O)ccc21 (stereo not given)	inactive
CN1CC[C@@]23c4ccccc4N[C@@H]1[C@@]21CCN(C)[C@@H]3Nc2ccccc21	inactive
C[C@@]12CCC[C@@](C)(C(=O)O)[C@H]1C[C@@H](O)[C@@]13C[C@@H](CC[C@@H]21)[C@](C)(O)C3	inactive
O=Cc1ccc2n1C[C@]1(OC2)O[C@H](CO)[C@@H](O)[C@@H]1O	inactive
C=C[C@@]1(C)CC[C@@H]([C@H](C)C(C)=O)O1	inactive
C/C=C(/CO)C(=O)O[C@@H]1[C@H](O)[C@@H](C(=O)OC)O[C@@H]2C[C@H]3OC(n4cnc5c(N)ncnc54)[C@H](OC)[C@H]3O[C@@]12O (stereo not given in full)	inactive
C/C=C/[C@H]1[C@H]2C(=O)c3c(O)c(C)c(O)c(C)c3[C@]1(C(=O)O)C(=O)C=C2C	inactive
C[C@@]12C[C@@H](C[C@@H]3C(=O)O[C@@H](c4ccoc4)[C@H](OC(=O)c4ccccc4)[C@@H]31)OC2=O	inactive
C=C1CCC2C(C)(C(=O)O)CCC(CC/C(C)=C/C(=O)NC(CCC(N)=O)C(=O)O)[C@@]2(C)C1 (stereo not given in full)	inactive
C=C1[C@@]2(C)CC3C4(C)CCC(O)C(C)(C)C4CCC3(C)[C@]1(C(=O)OC)C(=O)C(C)(O)C2=O (stereo not given in full)	inactive
CC(C)=CCC[C@]1(C)[C@H]2CC(=O)[C@@]3(CO3)[C@@H]1C2	inactive
CCCCCC(=O)N[C@@H](CC(C)C)C(=O)N[C@H](C=O)CCC(=O)O (Hexanoyl-Leu-Glu-aldehyde)	inactive
COc1ccc([C@@H]2c3cc4c(cc3C(=O)C(C)C2C)OCO4)cc1OC (stereo not given in full)	inactive
CC1(C)CC[C@]2(CO)CC[C@]3(C)C(=CCC4[C@@]5(C)CC[C@H](O)C(C)(C)C5CC[C@]43C)C2C1 (stereo not given in full)	inactive
